# From article PMC5540273 (PLoS ONE, 2017)
# Tests used:
# Settings in all cases: concentration: 1 μM, replicates: in singlicate; n = 1
# PDGFRB = tested on: PDGFRB
# PDPK1 = tested on: PDPK1
# PFTAIRE2 = tested on: PFTAIRE2
# PFTK1 = tested on: T1, PFTK1
# T1 construct: gene CDK14
# PHKG1 = tested on: PHKG1
# PHKG2 = tested on: PHKG2
# PIK3C2B = tested on: PIK3C2B
# PIK3C2G = tested on: PIK3C2G
# PIK3CA = tested on: PIK3CA
# PIK3CB = tested on: PIK3CB
# PIK3CD = tested on: PIK3CD
# PIK3CG = tested on: PIK3CG
# PIK4CB = tested on: T2, PIK4CB
# T2 construct: gene PI4KB
# PIKFYVE = tested on: PIKFYVE
# PIM1 = tested on: PIM1
# PIM2 = tested on: PIM2
# PIM3 = tested on: PIM3
# PIP5K1A = tested on: PIP5K1A
# PIP5K1C = tested on: PIP5K1C
# PIP5K2B = tested on: PIP5K2B
# 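Also: KINOMEscan kinase panel screen.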
SMILES,%Inh (PDGFRB) [%],%Inh (PDPK1) [%],%Inh (PFTAIRE2) [%],%Inh (PFTK1) [%],%Inh (PHKG1) [%],%Inh (PHKG2) [%],%Inh (PIK3C2B) [%],%Inh (PIK3C2G) [%],%Inh (PIK3CA) [%],%Inh (PIK3CB) [%],%Inh (PIK3CD) [%],%Inh (PIK3CG) [%],%Inh (PIK4CB) [%],%Inh (PIKFYVE) [%],%Inh (PIM1) [%],%Inh (PIM2) [%],%Inh (PIM3) [%],%Inh (PIP5K1A) [%],%Inh (PIP5K1C) [%],%Inh (PIP5K2B) [%]
c1ccc(-c2ccc3c(-c4ccnc(Nc5ccc6c(c5)OCCO6)n4)cnn3n2)cc1 [GW818941],4,17,5,19,0,0,0,11,0,0,0,0,0,0,9,0,17,0,0,1
N#Cc1ccc(Oc2ccc(Nc3ncnc4cc[nH]c34)cc2Cl)cc1,31,1,11,17,5,18,0,28,5,11,36,0,0,7,20,6,29,0,0,11
CS(=O)(=O)CCNCc1ccc(-c2ccc3ncnc(Nc4ccc(OCc5ccccc5)c(Cl)c4)c3c2)o1.Cl [GW574783],14,17,0,0,13,0,38,0,0,0,0,0,8,23,0,5,0,32,62,0
COc1ccc(NC(=O)Nc2ccc(C)c(-c3ccc(C(=O)Nc4ccncc4)cc3)c2)cc1 [GSK1398475],100,0,20,24,0,0,0,0,0,0,0,0,0,0,0,0,3,0,17,0
NC(=O)c1sc(-n2cnc3ccccc32)cc1OCc1ccccc1F [GSK1024306],2,19,7,6,0,0,0,0,0,0,39,0,0,20,21,0,0,0,53,0
Cl.c1ccc(Cn2ncc3cc(Nc4ncnc5ccccc45)ccc32)cc1 [GW273749],0,0,20,14,0,0,16,0,0,7,0,3,0,0,0,0,1,0,11,10
COc1cc2ncnc(Nc3ccc(OCc4ccccc4Br)c(Cl)c3)c2cc1OC.Cl [GI261590],0,0,4,29,3,0,0,0,0,45,0,0,0,28,0,0,15,34,56,11
CNc1nccc(-c2c(-c3ccc(F)cc3)ncn2CCCN2CCOCC2)n1 [SB-222516],4,0,9,0,0,0,0,3,0,6,0,0,20,0,0,0,81,6,17,0
CNc1nccc(-c2c(-c3ccc(F)cc3)ncn2C2CCN(C)CC2)n1 [SB-222903],17,0,0,0,0,0,0,0,0,0,0,0,0,9,1,0,0,36,0,0
Nc1nc(-c2ccc3c(N)n[nH]c3c2)cc(N2CCCCC2)n1 [GSK2228768],8,94.6,1,9,0,0,0,0,0,0,0,0,0,0,0,0,0,0,31,4
